# Assay results: paper PMC5540273 (PLoS ONE, 2017)
# How the values were obtained:
# Details in all cases: concentration: 1 μM, replicates: in singlicate; n = 1
# TESK1 = test system: TESK1
# TGFBR1 = test system: TGFBR1
# TGFBR2 = test system: TGFBR2
# TIE1 = test system: TIE1
# TIE2 = test system: T1, TIE2
# T1 construct: gene TEK
# TLK1 = test system: TLK1
# TLK2 = test system: TLK2
# TNIK = test system: TNIK
# TNK1 = test system: TNK1
# TNK2 = test system: TNK2
# 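Note: KINOMEscan kinase panel screen.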
SMILES,%Inh (TESK1) [%],%Inh (TGFBR1) [%],%Inh (TGFBR2) [%],%Inh (TIE1) [%],%Inh (TIE2) [%],%Inh (TLK1) [%],%Inh (TLK2) [%],%Inh (TNIK) [%],%Inh (TNK1) [%],%Inh (TNK2) [%]
Fc1cc(Cl)ccc1Nc1ccnc2cc(-c3ccc(CN4CCOCC4)o3)ccc12 [GW560109],13,0,83,13,8,0,0,53,81,82
Nc1cccc(-c2ccc3c(N)n[nH]c3c2)c1 [GSK2193613],29,0,0,6,0,3,0,93.2,0,13
COc1ccc(C2=C(Nc3cccc(O)c3)C(=O)NC2=O)cc1 [SB-390766],12,20,0,0,0,0,4,0,0,5
Cl.Cl.NC(CNC(=O)c1cc(Br)c(-c2ccnc3[nH]ccc23)s1)c1ccccc1 (centres unmarked) [GSK1322949],37,10,32,33,6,31,12,59,14,10
Cc1cc(-c2c(-c3ccc(F)cc3)ncn2CCCN2CCOCC2)nc(N)n1 [SB-222517],14,0,0,27,20,0,34,0,26,0
CN(c1ccc(NC(=O)Nc2cccc(Cl)c2)cc1)c1ccnc(N)n1.Cl [GW830707],4,71,0,86,19,0,5,0,28,3
COC(=O)Nc1nc2cc(Oc3ccc(NC(=O)Nc4cccc(SC)c4)cc3)ccc2[nH]1.Cl [GW697999],3,25,0,96.5,93.2,0,0,0,4,10
Cc1ccc(O)cc1Nc1ccnc2ccc(C(C)(C)C)cc12 [GW856805],0,8,93.2,38,39,0,31,0,69,13
CCNC(=O)/C=C/c1n[nH]c2cc(Sc3ccccc3C(=O)NC)ccc12,10,5,0,59,20,12,0,57,67,27
Cc1ccc(NC(=O)c2cccc(N3CCCCC3)c2)cc1-c1ccc(C(=O)NCC2CC2)cc1 [GSK1917008],0,24,9,1,0,4,0,2,6,16
Cn1cc(-c2ccc3c(c2)CCN3C(=O)Cc2cc(F)cc(F)c2F)c2c(N)ncnc21 [GSK2634140],22,10,0,76,52,3,0,5,8,7
Cc1ccc(-c2ccc3occ(-c4ccc(S(C)=O)cc4)c3c2)nn1 (centres unmarked),0,0,18,0,15,0,38,0,0,0
Nc1ncnc2scc(-c3ccc(NC(=O)Cc4cc(F)ccc4F)cc3)c12.O=C(O)C(F)(F)F [SB-731254-M],51,4,20,98.7,77,11,1,27,44,2
Fc1cc(Cl)ccc1Nc1ccnc2cc(-c3ccc(CN4CCSCC4)o3)ccc12 [GW560106],17,0,71,1,6,0,0,47,87,75
CN(c1ccc(NC(=O)N2CCN(CCCN3CCOCC3)CC2)cc1)c1ccnc(Nc2ccc(CS(C)(=O)=O)cc2)n1.Cl [GW830899],9,6,59,0,16,2,0,15,41,12
Cn1cc(-c2ccc3c(c2)CCN3C(=O)Cc2cc(F)cc(C(F)(F)F)c2)c2c(N)ncnc21 [GSK2635225],26,0,0,87,52,17,5,20,10,2
COc1ccc(NC(=O)c2ccoc2)cc1-c1ccc(C(=O)NCC2CC2)cc1 [GW810437],6,37,0,0,5,2,12,21,16,0
CN(c1ccc(F)c(NC(=O)c2cccc(OC(C)(C)C#N)c2Cl)c1)c1ccc2nc(NC(=O)C3CC3)sc2n1,6,3,0,67,0,2,0,95.6,42,0
COC(=O)Nc1nc2ccc(Oc3ccc(NC(=O)Nc4cc(C(F)(F)F)ccc4F)cc3)cc2[nH]1.Cl [GW654607],0,0,7,97.7,99.7,7,4,5,48,12
CN(c1ccc2c(c1)nc(NCc1ccccc1)n2C)c1ccnc(Nc2ccc(CS(C)(=O)=O)cc2)n1.Cl [GW811603],0,30,5,88,82,0,0,24,25,0
O=C(Nc1n[nH]c2cc(-c3cccs3)ccc12)C1CC1 [SB-731284],0,0,0,0,7,0,0,56,0,0
COc1cccc(C2=C(Nc3cccc(O)c3)C(=O)NC2=O)c1 [SB-390771],34,19,0,0,0,29,33,0,0,15

SMILES,%Inh (TESK1) [%],%Inh (TGFBR1) [%],%Inh (TGFBR2) [%],%Inh (TIE1) [%],%Inh (TIE2) [%],%Inh (TLK1) [%],%Inh (TLK2) [%],%Inh (TNIK) [%],%Inh (TNK1) [%],%Inh (TNK2) [%]
CN(C)CCOc1ccc(-c2cc(-c3ccc(Cl)c(O)c3)c(-c3ccncc3)[nH]2)cc1.Cl.Cl [SB-684387],19,54,75,4,39,16,7,33,28,15
COc1cc(Nc2nccc(N3CCC(NC(=O)Nc4ccc5c(c4)OCO5)C3)n2)cc(OC)c1OC (centres unmarked) [GSK1379766],22,22,0,42,0,0,0,0,20,9
O=C(Nc1n[nH]c2nc(-c3cccc(O)c3)ccc12)C1CC1 [SB-711805],0,4,87,0,21,9,100,65,4,0
COc1cccc(-c2nc(-c3ccccc3)[nH]c2-c2ccncc2)c1 [SB-610250],22,17,5,0,0,0,0,0,0,8
CC(C)(C)c1ccc(C(=O)Nc2cn3cc(-n4ccnc4)ccc3n2)cc1,0,0,0,3,17,4,0,2,0,0
O=C(Nc1n[nH]c2nc(-c3ccccc3O)ccc12)C1CC1 [SB-711880],0,0,0,16,0,22,0,79,20,0
Cc1ccc(C)c(NC(=O)Nc2ccc(C)c(-c3ccc(C(=O)Nc4ccncc4)cc3)c2)c1 [GSK1398473],20,11,0,0,0,0,0,0,7,36
Cc1cccc(Nc2nc(N[C@H]3CCCC[C@H]3N)ncc2C(N)=O)c1.Cl [GSK986310],22,0,0,15,0,17,7,74,33,31
CCn1cnc2c(NCc3ccccc3)ncnc21 [SKF-96418],15,25,0,0,0,0,1,0,2,0
COc1cc(Nc2nccc(N3CCC(NS(=O)(=O)c4ccc(NC(C)=O)cc4)CC3)n2)cc(OC)c1OC [GSK1379825],71,61,0,63,63,0,0,22,6,76
CSc1ccc(NC2=C(c3ccc(Cl)cc3)C(=O)NC2=O)cc1 [SB-317658],20,38,23,42,17,8,18,0,41,0
CC(C)c1nc(-c2cccc(NS(=O)(=O)c3c(F)cccc3F)c2)c(-c2ccnc(Nc3ccc(N4CCOCC4)nc3)n2)s1.Cl [GSK1723980],100,93.1,92.4,92.5,97.2,16,0,12,100,98.5
Cc1nn2c(=O)cc(N3CCO[C@H](C)C3)nc2n1Cc1cccc(Cl)c1Cl [GSK2373693],20,0,8,15,2,0,0,0,0,10
Nc1ncc(-c2cn[nH]c2)c2scc(-c3ccc4c(c3)CCN4C(=O)Cc3ccccc3)c12 [GSK2593067],59,0,0,97.4,83,0,0,69,45,79
COc1cccc(CC(=O)N2CCc3cc(-c4cn(C)c5ncnc(N)c45)ccc32)c1 [GSK2608899],21,0,6,82,42,15,0,81,0,0
CC(=O)Nc1cn2nc(Oc3cccc(NC(=O)c4cccc(C(F)(F)F)c4)c3)ccc2n1,13,9,0,81,65,0,0,38,68,0
CCn1c(-c2nonc2N)nc2c(-c3ccccc3)ncc(OCCCN)c21.O=C(O)C(F)(F)F.O=C(O)C(F)(F)F [GSK260205],0,76,0,70,41,1,0,85,1,8
Cc1ccc(NC(=O)c2ccc(Cl)c(Cl)c2)cc1-c1ccc(C(=O)Nc2ccncc2)cc1 [GSK1398460],29,0,0,0,0,8,6,0,29,19
CC(C)c1nc(-c2ccc(F)c(NS(=O)(=O)c3c(F)cccc3F)c2)c(-c2ccnc(Nc3ccc(N4CCOCC4)nc3)n2)s1 [GSK1804250],96.2,90.8,92.9,87,98.9,19,11,27,100,99.5
O=C(O)C(F)(F)F.O=c1[nH]ccc2nc(N[C@@H]3CCNC3)nc(Nc3ccc4c(c3)S(=O)(=O)CC4)c12 [GSK2181306],0,0,0,0,0,94.6,98.5,98,31,3
N#Cc1cnc2cc(-c3cnc(CNCCN4CCOCC4)s3)ccc2c1Nc1ccc(Oc2ccccc2)cc1 [GW664114],6,6,0,11,6,21,11,92.9,99,94.6
Cc1ccc(Nc2ccnc(Nc3ccc(C)c(F)c3)n2)cc1O.Cl [GW582868],0,0,83,47,0,0,0,0,0,29

SMILES,%Inh (TESK1) [%],%Inh (TGFBR1) [%],%Inh (TGFBR2) [%],%Inh (TIE1) [%],%Inh (TIE2) [%],%Inh (TLK1) [%],%Inh (TLK2) [%],%Inh (TNIK) [%],%Inh (TNK1) [%],%Inh (TNK2) [%]
Cc1cccc(Nc2nc(NCCN)ncc2C(N)=O)c1 [GSK1292139],0,0,0,0,0,18,17,89,0,0
CCNc1nccc(-c2c(-c3ccc(F)cc3)ncn2C2CCN(C)CC2)n1,0,0,0,100,0,17,0,24,0,0
Cl.Cl.NCC(NC(=O)c1cc(-c2cccnc2)c(-c2ccnc3[nH]ccc23)s1)c1ccccc1 (centres unmarked) [GSK1323434],19,22,27,19,0,14,0,77,0,16
COc1cc(Nc2ccnc3cc(-c4ccncc4)ccc23)cc(OC)c1OC.Cl [GW494610],73,63,59,19,15,0,0,89,40,28
CN(C)c1ncnc2nc[nH]c12 [SKF-31736],0,0,0,5,0,0,0,0,0,0
Cl.N#CCc1ccc(Nc2nccc(Nc3ccc(Oc4ccccc4)cc3)n2)cc1 [GW639905],56,0,8,2,9,0,0,0,59,26
CN(C)CCNS(=O)(=O)c1ccc(-c2ccnc3[nH]ccc23)cc1 [GSK977620],74,0,0,32,0,7,7,0,0,7
COc1cccc(NC(=O)NCCNc2ccnc(Nc3ccc(F)cc3)n2)c1 [GSK1379879],40,26,0,1,0,0,0,0,0,9
Cc1ccc(NC(=O)c2ccnc(N3CCCCC3)c2)cc1-c1ccc(C(=O)NCC2CC2)cc1 [GW775610],1,6,0,0,0,100,0,0,0,0
Cc1ccccc1CC(=O)N1CCc2cc(-c3cn(C)c4ncnc(N)c34)ccc21 [GSK2603346],45,0,3,87,48,0,0,0,0,27
Nc1ncc(-c2ccc3nccc(-c4ccncc4)c3c2)cc1S(=O)(=O)N1CCCCC1 [GSK1693850],20,0,0,4,0,37,0,10,0,9
N#CC1(c2cccc(C(=O)Nc3cccc(Oc4ccc5nc(NC(=O)C6CC6)sc5n4)c3)c2)CC1,9,0,0,73,37,0,0,53,76,0
COc1cccc2c(-c3ccncc3)c(-c3ccc(F)cc3)nn12 [GW468513],0,65,47,33,0,0,0,69,0,14
Cc1ccc(O)cc1Nc1ccnc2cc(-c3ccc(CN4CCCCC4)o3)ccc12 [GW557777],0,47,98,61,57,23,5,24,0,26
CS(=O)(=O)c1cccc(CNc2nc(Nc3ccc4c(c3)CCC(=O)N4)ncc2C(F)(F)F)c1,0,2,0,57,30,0,0,90.1,73,0
O=C(O)C(F)(F)F.O=c1[nH]ccc2nc(N[C@@H]3CCNC3)nc(Nc3cc(Cl)cc(Cl)c3)c12 [GSK2188764],8,25,0,0,0,62,73,96.5,41,4
COC(=O)Nc1nc2ccc(Oc3ccc(CC(=O)Nc4cc(C(F)(F)F)ccc4F)cc3)cc2[nH]1 [GW680903],17,17,0,94,36,14,0,0,0,17
O=C(Nc1c(F)cccc1F)c1cc(C(=O)c2ccccc2F)c[nH]1 [GSK1326180],10,0,6,0,0,0,0,20,8,8
Cl.O=C(Nc1ccc(Oc2ccc3[nH]c(NC(=O)c4ccco4)nc3c2)cc1)Nc1cc(C(F)(F)F)ccc1F [GW683134],36,0,0,100,99.8,0,3,0,56,8
O=C(Nc1n[nH]c2nc(-c3ccccc3)ccc12)C1CC1 [SB-708999],17,0,0,15,3,0,0,79,0,2
NCCC(NC(=O)c1cc(Br)c(-c2ccnc3[nH]ccc23)s1)c1ccccc1.O=C(O)C(F)(F)F.O=C(O)C(F)(F)F (centres unmarked) [GSK1307810],6,3,0,73,0,23,0,52,0,9
